These results are taken from PubChem BioAssay AID2732 (Emory University Molecular Libraries Screening Center, 2010).

By inhibition is commonly meant the relative decrease from the control value, in per cent.

Among all 220,000 compounds or so, about 8,200 (3.7%) were called active. This is one part of a sample in which actives are shown more often than they occur.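 Rule for the calls: active = compounds that reduced the stress-induced luciferase reporter signal by more than about 70% of percent inhibition (limit read from the data); inactive = the rest.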

This assay in a line: inhibitors of CHOP promoter induction, primary screen, cell-based, unfolded protein response, luciferase reporter (AID 2732).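 Note: 0% = tunicamycin plus vehicle and 100% = wells without tunicamycin.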 The following applies: CHO-K1 CHOP-promoter luciferase, tunicamycin-induced, 15-18 h; at 10 µM; stronger effect = higher value. On the technique in general: A reporter such as luciferase makes a cellular process visible.
For `CN(CC(=O)Nc1ccccc1[N+](=O)[O-])Cc1ccc(Br)cc1`, the inhibition was 5.7% (inactive).
On to `CC/C=C/C(=O)N1CC2(CC(c3cccc(NC(=O)CC)c3)=NO2)C[C@H]1C(N)=O` (stereo not given in full), for which the inhibition is -5.15% (inactive).
Then `FC(F)(F)c1cc(-c2ccco2)nc(N2CCOCC2)n1`, with 101% (active); and `C=CCN(CC=C)S(=O)(=O)c1ccc(C(=O)Nc2sc3c(c2C(N)=O)CCCCC3)cc1`, with 41% (inactive).
In the case of `Oc1cccc(C2c3[nH]c4ccccc4c3CCN2Cc2cnn(-c3ccccc3)c2)c1` (stereo not given), the inhibition was 106% (active).
The figure for `NC(=O)C1(C(N)=O)OC1c1ccc(Cl)cc1Cl` (stereo not given) is -9.68% (inactive); for `Cc1cc(NC(=O)CCC2COc3ccccc3O2)no1` (stereo not given) it is 7.18% (inactive); for `CC1(C)C2CCC1(C)C(OC(=O)c1ccc(O)cc1)C2` (stereo not given) it is 77.6% (active).
For `Cc1[nH]n(-c2ccccc2)c(=O)c1N=Nc1ccccc1C(=O)N1CCCCC1`, the inhibition was 59.1% (inactive).
The figure for `O=C(Nc1ccc(CSc2ccccc2)cc1)c1ccc(CN2CCOCC2)cc1` is 79.5% (active).
The figure for `O=C1/C(=C/c2cccs2)SC(=S)N1C1CCS(=O)(=O)C1` (stereo not given) is 8.4% (inactive); for `Cc1nn(-c2ncc(C(F)(F)F)cc2Cl)c(=O)n1-c1ccccc1` it is -12.9% (inactive).
On to `O=[N+]([O-])c1ccc(N2CCSCC2)cc1O`, for which the inhibition is 13.8% (inactive).
Take `O=C(Cc1cccc2ccccc12)NCCC1=CCCCC1`: the inhibition is 40.1% (inactive).
Then `CSc1ccc(S(=O)(=O)NC2CCCCC2)cc1`, with 1.25% (inactive).
Then `COC(=O)c1scc(C)c1NC(=O)CSc1ccc(Cl)cc1`, with 16.3% (inactive); and `CCOC(=O)c1cc(C)nc(S(C)(=O)=O)c1C#N`, with -90.6% (inactive).
As to `O=C(CCS(=O)(=O)c1ccccc1Cl)Nc1ccc(S(=O)(=O)Nc2ncccn2)cc1`, the inhibition was 3.66% (inactive).
Then `O=C(CC(NC(=O)c1ccccc1)c1ccccc1)Nc1ccc(F)c(F)c1` (stereo not given), with 105% (active); and `O=S(=O)(c1cccc(-c2nnc3n2CCCCC3)c1)N1CCOCC1`, with 7.35% (inactive).
For `Cc1nc(C(=O)Nc2ccc(Cl)cc2)sc1C1(C)CC(c2ccccc2)=NO1` (stereo not given), the inhibition was 19.7% (inactive).
The figure for `CCc1c(C)sc(NC(=O)c2ccc(Br)o2)c1C(=O)OC` is 88.9% (active); for `O=C(CC12CC3CC(CC(C3)C1)C2)Nc1ccc2c(c1)COC2=O` it is 69.7% (inactive); for `O=C(/C(=C/c1cccc(Cl)c1)c1nc2ccccc2[nH]1)c1ccccc1` it is 92.6% (active).
The figure for `COc1ccc(NC2=CC(=S)NC(C)(C)C2)cc1` is 0.78% (inactive); for `COc1ccc(C(=O)CN2C(=O)NC(C)(c3ccc(C)cc3)C2=O)cc1OC` (stereo not given) it is 15.7% (inactive); for `CSc1nc2ccc(S(=O)(=O)N3CCc4ccccc43)cc2s1` it is 71% (active).
Take `CCCc1nc(NCc2ccc3c(c2)OCO3)c2nnn(Cc3ccccc3Cl)c2n1`: the inhibition is 70.4% (active).
Then `CC1CC(NC(=O)/C(C#N)=C/c2ccc[nH]2)CC(C)(C)C1` (stereo not given), with -0.59% (inactive).
In the case of `Cc1nc(SCC(=O)c2ccccc2)c([N+](=O)[O-])[nH]1`, the inhibition was 7.53% (inactive).
As to `CCOc1ccc(-c2n[nH]c(C)c2-c2ccccn2)c(O)c1`, the inhibition was 9.43% (inactive).
On to `Cc1ccc(Oc2ccc(N)cc2)cc1`, for which the inhibition was 37.7% (inactive).
Then `CCN(CC)CCCN=Cc1c(O)n(-c2ccc(C)cc2)c(=O)c2ccccc12`, with 6.14% (inactive); and `COC(=O)c1cn(C(=O)c2ccc(Cl)cc2)c2ccccc12`, with 9.55% (inactive).
On to `Cc1c(C(=O)Nc2cccc(Cl)c2)cn2c(nc3ccccc32)c1C#N`, for which the inhibition is 104% (active).
Then `COc1ccccc1CNC(=O)c1ccc(SC)cc1OC`, with 2.76% (inactive).
In the case of `CSc1nnc(SCc2nc3sc(C(=O)O)c(C)c3c(=O)[nH]2)s1`, the inhibition was 3.13% (inactive).
Regarding `O=C(NCc1ccccc1)c1ccc(S(=O)(=O)Nc2cccc(C(F)(F)F)c2)cc1`, the inhibition is 26.6% (inactive).
Take `O=C(O)CCCCCCCCCC[n+]1ccccc1`: the inhibition was -11.5% (inactive).
The figure for `O=C(Cn1c(=O)n(Cc2ccco2)c(=O)c2ccccc21)NCC1CCCO1` (stereo not given) is 19% (inactive); for `Nc1scc[n+]1Cc1cccc2cccnc12` it is 12% (inactive).
Then `CN(c1ccccc1)S(=O)(=O)c1ccc(Cl)c(C(=O)OCC(N)=O)c1`, with 7.63% (inactive); and `COc1ccc(C(=O)/C=C/Nc2ccccn2)cc1`, with 73.5% (active).
The figure for `CC(Oc1ccc(Cl)cc1)C(=O)OCC(=O)Nc1ncc(Cl)cc1Cl` (stereo not given) is 2.69% (inactive).
For `OC(c1ccccc1)C(CN1CCOCC1)c1ccccc1` (stereo not given), the inhibition is 9.34% (inactive).
The figure for `COc1ccc(C(=O)c2oc3ccc(Br)cc3c2NC(C)=O)cc1` is 10% (inactive); for `CCN1/C(=C\c2ccc3ccccc3[n+]2CC)Sc2cc(C)ccc21` it is 87.5% (active).
In the case of `COCC(=O)N=Nc1c(O)[nH]c2ccccc12`, the inhibition was -14.7% (inactive).
Take `Cc1ccc(OCC(=O)c2cc(C)n(Cc3ccco3)c2C)c([N+](=O)[O-])n1`: the inhibition was 31% (inactive).
The figure for `CCOC(=O)c1c(C2CC2)csc1NC(=O)CSCc1c(C)noc1C` is 50.5% (inactive).
The figure for `CN(C)S(=O)(=O)c1ccc(C(=O)NCC(C)(C)N2CCOCC2)cc1` is -18.3% (inactive); for `O=C(NC(Nc1nc2ccc([N+](=O)[O-])cc2s1)(C(F)(F)F)C(F)(F)F)c1ccccc1` it is 106% (active).
For the compound `CCCCCCOC(=O)NCC(O)c1ccccc1` (stereo not given), the inhibition is 1.35% (inactive).
For `O=S(=O)([N-]c1nc2ccccc2nc1-[n+]1ccc(Cc2ccccc2)cc1)c1ccc(Br)s1`, the inhibition is 21.4% (inactive).
Take `Cc1cccc(NC(=O)Nc2nnc(-c3ccccc3)o2)c1`: the inhibition was -9.17% (inactive).
The figure for `O=C(Cc1c(F)cccc1Cl)Nc1ncc([N+](=O)[O-])s1` is 9.25% (inactive).
Consider `COc1cccc(CNC(=O)Cc2csc(Nc3nc(=S)[nH]c4ccccc34)n2)c1`, for which the inhibition is 49.7% (inactive).
Then `N#CNC1=NCN(CCc2ccccc2)CN1`, with -32.6% (inactive); and `CCCCOC(=O)c1ccc(N2C(=O)CC(N3CCN(C/C=C/c4ccccc4)CC3)C2=O)cc1` (stereo not given), with 81.1% (active); and `O=C(NNS(=O)(=O)c1ccccc1C(F)(F)F)c1cc2ncc(C(F)(F)F)cc2s1`, with -0.25% (inactive).
Then `Cc1nn(Cc2ccccc2)c(C)c1C(=O)NCCN1C(=O)S/C(=C\c2ccc(F)cc2)C1=O`, with 56.3% (inactive); and `Nc1nnn(CC(=O)N/N=C/c2ccccc2)n1`, with 9.73% (inactive).
The figure for `CC(C)Oc1ccc(CCC(=O)NNC(=S)NCc2ccccc2)cc1` is 6.72% (inactive).
With `Cc1ccc(C)c(S(=O)(=O)N2CCN(CC(=O)Nc3ccc([N+](=O)[O-])cc3)CC2)c1`, the inhibition is 42% (inactive).
Turning to `CC1CCN(c2ccc([N+](=O)[O-])c(SCCO)c2)CC1`, the inhibition was 7.43% (inactive).
Then `O=C(Nc1ccc2c(c1)OCCO2)c1ccoc1`, with 0.05% (inactive).
Consider `Cc1ccc(S/C(=N\S(=O)(=O)c2ccc(Cl)cc2)c2ccccc2)cc1`, for which the inhibition is 85.7% (active).
The figure for `COc1ccc(N=Nc2ccc(O)c(P(=O)(c3ccccc3)c3ccccc3)c2)cc1` is 2.83% (inactive); for `C/C(=N\NC(=S)NCc1ccccc1)c1ccc(Cl)cc1` it is 16.1% (inactive).
With `CC(C)=NN1C(=O)c2ccccc2NC1(C)C`, the inhibition was 2.15% (inactive).
On to `COc1ccc2c(CC(=O)OCC(=O)NC(N)=O)coc2c1`, for which the inhibition was 8.09% (inactive).
The figure for `Cc1nc(Cl)c2oc3ccccc3c2n1` is -37.5% (inactive).
The figure for `Fc1ccccc1C(c1nnnn1Cc1ccc2c(c1)OCO2)N1CCN(Cc2ccccc2)CC1` (stereo not given) is 97.9% (active); for `Cc1nc(Nc2ccc3c(c2)OCCO3)c2nnn(Cc3ccccc3Cl)c2n1` it is 69.6% (inactive); for `COCCN(CCOC)C(=S)Nc1ccccc1Cl` it is 15.1% (inactive).
The figure for `CC(C)(C)c1cc(C(=O)NN)n(Cc2ccc(Cl)cc2Cl)n1` is -7.9% (inactive).
As for `Cc1cc(C)cc(NS(=O)(=O)c2ccc(F)cc2)c1`, the inhibition was 10.9% (inactive).
The figure for `COc1ccc(-c2csc(Nc3ccccn3)n2)cc1` is -4.38% (inactive); for `O=C(CSc1nc2ccccc2s1)Nc1ccc(C(=O)O)cc1` it is -1.84% (inactive).
The figure for `O=C(Nc1nnc(SCc2c(Cl)cccc2Cl)s1)c1cccc([N+](=O)[O-])c1` is 30.6% (inactive).
The figure for `Cc1ccc(OCC(O)CN2CCN(CC(O)COc3ccc(C)cc3Cl)CC2)c(Cl)c1` (stereo not given) is 93.5% (active); for `COc1ccc(OCCC(=O)c2ccc(OC)cc2)cc1` it is -4.29% (inactive); for `CCCCN1CCNC1=S` it is 11% (inactive).
As to `Cc1ccc(NC(=O)/C(=C\c2ccccc2)NC(=O)c2ccco2)cc1`, the inhibition is 10.2% (inactive).
The figure for `Cc1ccc(C2=Nc3c(ccc4ccccc34)C(c3ccncc3)=NN2)cc1` is 64.5% (inactive); for `COc1ccc(CCNC(=O)C(=O)Nc2ccc3nc4n(c(=O)c3c2)CCCCC4)cc1OC` it is 8.36% (inactive); for `COC(=O)/C=C\C(=O)Nc1cccc([N+](=O)[O-])c1` it is 107% (active).
With `CCOC(=O)N1CCN(Cc2nc(N)nc(Nc3ccc(C)cc3)n2)CC1`, the inhibition is 30.1% (inactive).
Then `CCOc1cc(/C=C(\C#N)c2nc(-c3cccs3)c(NC(C)=O)s2)ccc1O`, with -1.5% (inactive); and `COC(=O)c1cccc(NS(C)(=O)=O)c1`, with 27.4% (inactive); and `COc1ccc(-c2cn3ccc(C)cc3n2)cc1`, with 59.3% (inactive).
The figure for `O=C(O)c1ccc(NC(=O)c2cccs2)cc1` is 28.8% (inactive); for `CCn1cc(C(=O)NCc2ccc3c(c2)OCO3)c2cc(OC)c(OC)cc2c1=O` it is 33.4% (inactive).
In the case of `COc1ccc(Cc2cc(-c3ccc(F)cc3)n[nH]c2=O)cc1`, the inhibition is 15.3% (inactive).
The figure for `CCn1c(/C=C/c2ccc([N+](=O)[O-])o2)nc2ccccc2c1=O` is 5.31% (inactive).
